From PubChem BioAssay (NCI)
The panel holds about 79,000 compounds, 15% with a hit somewhere; the sample as a whole holds those more often. Active and inactive are the calls of the source. Rule as the data show it: active = growth inhibition above about 70%; inactive = the rest.

Assays:
[1] = NCI Yeast Anticancer Drug Screen. Data for the rad50 strain (AID 155);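 also: 0% = growth of vehicle-only cultures of the same strain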; conditions: S. cerevisiae rad50 strain growth inhibition; at 50.0 µM; hits give high values
Method in brief: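 Relative growth inhibition (compound vs vehicle) was measured in yeast with a defined repair-gene alteration.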

[2] = NCI Yeast Anticancer Drug Screen. Data for the mec2-1 strain (AID 157); conditions: S. cerevisiae mec2-1 strain, at 50.0 µM, hits give high values
Method in brief: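 Vehicle-treated cultures served as reference for growth inhibition of compound-exposed mec2-1 yeast.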

[3] = NCI Yeast Anticancer Drug Screen. Data for the sgs1 mgt1 strain (AID 161);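 also: 0% = growth of cultures given vehicle only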; conditions: S. cerevisiae sgs1 mgt1 strain, at 50.0 µM, hits give high values
Method in brief: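 Mutant yeast exposed to compound; growth scored against vehicle-only wells.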

[4] = NCI Yeast Anticancer Drug Screen. Data for the cln2 rad14 strain (AID 165);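 also: 0% = growth equal to vehicle treated cultures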; conditions: S. cerevisiae cln2 rad14 strain, at 50.0 µM, hits give high values
Method in brief: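 Each compound was tested on cln2 rad14 yeast. Inhibition of growth was calculated against vehicle-exposed controls.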

[5] = NCI Yeast Anticancer Drug Screen. Data for the bub3 strain (AID 167); conditions: S. cerevisiae bub3 mutant strain, at 50.0 µM, hits give high values
Method in brief: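 Screening used yeast with an engineered genetic alteration affecting cell cycle control. Compound-exposed cultures were compared with vehicle cultures, and reduced growth was taken as inhibition.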

[6] = NCI Yeast Anticancer Drug Screen. Data for the mlh1 rad18 strain (AID 175); conditions: S. cerevisiae mlh1 rad18 strain growth inhibition; at 50.0 µM; hits give high values
Method in brief: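 Vehicle-treated cultures served as the reference for growth inhibition in a yeast strain carrying DNA damage repair alterations exposed to each compound.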

Measured: growth inhibition

O=C(Cl)CN1C(=O)c2ccccc2C1=O
inactive: [1] -12.1% | [2] -24% | [3] -14.5% | [4] -14.3% | [5] -12.3% | [6] -0.25%

CC(c1ccccc1)N1OC1(c1ccccc1)c1ccccc1 (configuration not stated)
active: [6] 90.1%
inactive: [1] 41.5% | [2] 50.4% | [3] 57.8% | [4] 22.9% | [5] 30.6%

COc1cc2cccnc2c2[nH]c(=O)c3c(c12)CCC3
inactive: [1] 13.9% | [2] 9.35% | [3] -6% | [4] -16.4% | [5] 7.2% | [6] 7.25%

CCc1ccc(NS(=O)(=O)c2ccc3ccccc3c2)cc1
active: [1] 96% | [2] 97.5% | [3] 96.9% | [4] 94.6% | [5] 96.5% | [6] 96.4%

O=CC1CCCO1 (configuration not stated)
inactive: [1] 21.2% | [2] -22.2% | [3] 15.2% | [4] 6.9% | [5] 6.45% | [6] 22%

C/C(=C1\SC(=S)N(C2OC(CO)C(O)C(O)C2O)C1=O)c1ccco1 (configuration not stated)
inactive: [1] -14% | [2] -9.3% | [3] -33.2% | [4] -0.85% | [5] -3.3% | [6] -32.9%

O=C(NCCO)Nc1ccccc1F
inactive: [1] 10.2% | [2] 3.65% | [3] -3.65% | [4] -27.3% | [5] -7.75% | [6] 5.55%

Nc1nnnn1C1CCCCC1
inactive: [1] 9.3% | [2] 3.8% | [3] -4.65% | [4] -8.65% | [5] -11.3% | [6] 20.9%

c1ccc2c(CN3CCN(Cc4c[nH]c5ccccc45)CC3)c[nH]c2c1
inactive: [1] 17.1% | [2] -8.75% | [3] -14.5% | [4] -13.8% | [5] -2.8% | [6] -21.9%

O=S1(=O)C=Cc2ccccc2CC1
inactive: [1] -4.15% | [2] -12.2% | [3] -22.4% | [4] -10.8% | [5] 0.9% | [6] -27.8%

CCC1(C)N=C(N)Nc2nc3ccccc3n21 (configuration not stated)
inactive: [1] -9.95% | [2] 0.35% | [3] -7.65% | [4] -28.6% | [5] 0.4% | [6] -18.2%

CCN(CC)C(=O)C1CCN(CCC(=O)Nc2ccccc2)CC1
inactive: [1] 8.4% | [2] -7.6% | [3] 12.9% | [4] -16.1% | [5] 5.15% | [6] 7.15%

N[C@@H]1CCCC[C@H]1O
inactive: [1] -0.35% | [2] -5.5% | [3] -8.7% | [4] -24.9% | [5] -5.9% | [6] -16.1%

Cc1nc(-c2ccccc2)ncc1C(O)CN(C)C (configuration not stated)
inactive: [1] -4.7% | [2] -6.45% | [3] 5.35% | [4] 2.35% | [5] -30.4% | [6] -6.6%

Cc1ccc(S(=O)(=O)OCC2CC=CCC2COC(=O)c2ccc([N+](=O)[O-])cc2)cc1 (configuration not stated)
inactive: [1] 33.5% | [2] -5.55% | [3] 12.1% | [4] 15.1% | [5] 6.6% | [6] 6.4%

Cc1cccc(N=Cc2ccc(Cl)cc2Cl)c1C
inactive: [1] 34.6% | [2] 20.1% | [3] 26.7% | [4] 28.6% | [5] 19% | [6] 31.6%

NC(=O)c1cn(C2OC(CO)C(O)C2O)c(=O)[nH]c1=O (configuration not stated)
inactive: [1] 14.2% | [2] -8.8% | [3] -0.1% | [4] 18.8% | [5] -12.7% | [6] -5.25%

Oc1ccc2c(c1)-c1ccccc1C2
inactive: [1] 38.8% | [2] 2.9% | [3] -4.5% | [4] 17.2% | [5] 37.3% | [6] 29.9%

O=C(c1ccccc1)c1ccc2c(c1)-c1ccccc1-2
inactive: [1] 7.3% | [2] -7% | [3] 15.1% | [4] -21.1% | [5] 12.8% | [6] 12.8%

CC1(c2ccc(Cl)cc2)NC(=O)NC1=O (configuration not stated)
inactive: [1] -27.3% | [2] 3.1% | [3] -7.65% | [4] -29.5% | [5] 9.85% | [6] -20.1%

CCCCCC#CC(=O)OCC
inactive: [1] 0.6% | [2] -0.9% | [3] -6.25% | [4] 10.1% | [5] -11.9% | [6] 15.8%

NC(=S)C(=S)NCCO
inactive: [1] 19.2% | [2] 1.7% | [3] -5.7% | [4] -68.2% | [5] -2.7% | [6] -12.1%

CC1OCC2CC3(O1)OC3C(COCC1OC3COC(C)OC4(C3)OC14)O2 (configuration not stated)
inactive: [1] -7.05% | [2] -25.3% | [3] -3.45% | [4] -44.5% | [5] -3.15% | [6] -14.9%

O=C1CSC(c2ccccc2)N1O (configuration not stated)
inactive: [1] -11.4% | [2] -5% | [3] -22% | [4] -51.5% | [5] -7.5% | [6] -7.7%

NCc1c(C(N)=O)ncn1Cc1ccccc1
inactive: [1] -0.95% | [2] -3.75% | [3] 5% | [4] -4.15% | [5] 7.4% | [6] -6.05%

COc1ccc(C2C(=O)c3ccc(OC)cc3OC2c2cccnc2)cc1 (configuration not stated)
inactive: [1] 14.9% | [2] -8.8% | [3] 53.7% | [4] 29.6% | [5] 45.8% | [6] 25.2%

NC(=O)NC(Cc1ccccc1)(C(=O)O)c1ccccc1 (configuration not stated)
inactive: [1] 6.55% | [2] 6.15% | [3] 35.9% | [4] -0.75% | [5] 24.4% | [6] 20.4%

Brc1cccc2c(SCCCCCCSc3c4ccccc4nc4c(Br)cccc34)c3ccccc3nc12
inactive: [1] 3.1% | [2] -16.1% | [3] -18.8% | [4] -52.5% | [5] -21% | [6] 5.85%

CCOC(=O)CCCN(c1sc(C)c(-c2ccccc2)c1C(=O)OCC)S(=O)(=O)c1ccc(C)cc1
inactive: [1] -16.6% | [2] -3.25% | [3] -14.6% | [4] -29.3% | [5] -3.75% | [6] 4.5%

CCCCOC(=O)NC(=O)c1cc2cccc(OC)c2oc1=O
inactive: [1] 17.1% | [2] 21.6% | [3] 14.4% | [4] 14.3% | [5] 14.8% | [6] 10.2%

CC(C(=O)O)C1Nc2ccccc2NC1=O (configuration not stated)
inactive: [1] 13.4% | [2] 28.6% | [3] 7.05% | [4] -12.4% | [5] -18.7% | [6] 0.3%

CCC1c2c(cc(=O)[nH]c2O)C(=O)N1Cc1ccccc1 (configuration not stated)
inactive: [1] 12.3% | [2] 6.4% | [3] 7.75% | [4] 4.25% | [5] 1.15% | [6] -0.1%

Cc1ccc(OC(=O)NC(C)(C)C)cc1
inactive: [1] 0.8% | [2] -18.9% | [3] 11.2% | [4] -35.1% | [5] 11.8% | [6] -12.5%

Nc1nc(Cc2ccccc2)cc(-c2cc(Cc3ccccc3)nc(N)n2)n1
inactive: [1] 2.7% | [2] 4.7% | [3] 5.2% | [4] 1.8% | [5] -6.3% | [6] 1.7%

CSCSCC(CO)NC(=O)/C(C)=C\c1c(C)[nH]c(=O)[nH]c1=O (configuration not stated)
inactive: [1] -3.35% | [2] -2% | [3] -2.35% | [4] -7% | [5] 8.4% | [6] -13.1%

N#CC(C(=N/NC(N)=S)/C(=N/NC(N)=S)C(C#N)c1ccc(Cl)cc1)c1ccc(Cl)cc1 (configuration not stated)
inactive: [1] -16.9% | [2] -19.8% | [3] -23.9% | [4] -6.85% | [5] -4.95% | [6] -13.1%

O=C(O)c1ccc(CS(=O)(=O)c2ccccc2C(=O)O)cc1
inactive: [1] 9% | [2] -0.6% | [3] 2.05% | [4] 15.8% | [5] 5.6% | [6] 20.2%

OCC1OC(n2cc[nH]c2=S)C(O)C1O (configuration not stated)
inactive: [1] 8.5% | [2] 7.6% | [3] -2.6% | [4] 4.45% | [5] 10.2% | [6] -12.7%

CC(/C=N/NC1=NCCCN1)=N\NC1=NCCCN1
inactive: [1] -7.05% | [2] -8.75% | [3] -14.3% | [4] 8.25% | [5] 2.9% | [6] -12.2%

O=C(Nc1c[nH]c(=O)[nH]c1=O)Oc1ccccc1
inactive: [1] -5.65% | [2] -6.7% | [3] -4.8% | [4] -1% | [5] -50% | [6] 5.05%

O=C(NCC1CC1)c1ccccc1NC(=O)c1cc2ccccc2oc1=O
inactive: [1] -7.9% | [2] -8.25% | [3] 8.4% | [4] 9.85% | [5] 18.7% | [6] 19.8%

CC(C)CCC(C)(C)O
inactive: [1] 45.9% | [2] 1.8% | [3] 16.1% | [4] -20.7% | [5] 9.95% | [6] 34.2%
